The values below come from PubChem BioAssay (EPA / NIEHS).

The source made the active and inactive calls. The calls were made as follows: active = hit-call score of the fitted dose curve at least 0.9, where 1 is the maximum; inactive = score below 0.9.

Settings in all cases: mRNA level, 48 h; actives raise or lower the signal
Read-out in assay [1]: Glutamate-cysteine ligase catalytic (GCLC), GCLC (gene 2729)
The experiment in a line: LTEA_HepaRG_GCLC: Life Technologies and Expression Analysis (LTEA) Assay for Glutamate-cysteine ligase catalytic (GCLC) using HepaRG (AID 2283498). The procedure, abridged:
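Oxidative-stress marker GCLC is measured as mRNA change in human HepaRG liver cells after 48 h chemical treatment in 0.5% DMSO, eight concentrations from 100 uM. Activity is fitted bidirectionally against vehicle.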

Read-out in assay [2]: growth arrest and DNA damage 45 (GADD45G), GADD45G (gene 10912)
In words: LTEA_HepaRG_GADD45G: Life Technologies and Expression Analysis (LTEA) Assay for growth arrest and DNA damage 45 (GADD45G) using HepaRG (AID 2283499). The method in brief: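 Gain or loss of GADD45G mRNA, quantified by TaqMan qRT-PCR against three housekeeping genes, is fitted in both directions relative to 0.5% DMSO. Human HepaRG cultures receive test chemical for 48 h at up to 100 uM.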

Read-out in assay [3]: Glutamate-cysteine ligase regulatory (GCLM), GCLM (gene 2730)
The experiment in a line: LTEA_HepaRG_GCLM: Life Technologies and Expression Analysis (LTEA) Assay for Glutamate-cysteine ligase regulatory (GCLM) using HepaRG (AID 2283500). The procedure, abridged: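 HepaRG, 48 h dosing, 100 uM top, half-log x8, 0.5% DMSO vehicle. Readout: GCLM mRNA by TaqMan qRT-PCR, housekeeping-normalized (ACTB/GAPDH/POLR2A). Curves fit bidirectionally vs DMSO baseline.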

Read-out in assay [4]: Glutathione S-transferase M3 (GSTM3), GSTM3 (gene 2947)
The experiment in a line: LTEA_HepaRG_GSTM3: Life Technologies and Expression Analysis (LTEA) Assay for Glutathione S-transferase M3 (GSTM3) using HepaRG (AID 2283501). The method in brief:
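HepaRG, plated 48 h, then serum-free induction medium; test chemical 48 h, duplicate; 100 uM top, half-log x8, 0.5% DMSO. Read-out: GSTM3 mRNA (TaqMan qRT-PCR, Fluidigm array). Bidirectional fit vs DMSO.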

Read-out in assay [5]: Heat shock 70 kDa protein 1 (HSPA1A), gene 3303
In words: LTEA_HepaRG_HSPA1A: Life Technologies and Expression Analysis (LTEA) Assay for Heat shock 70 kDa protein 1 (HSPA1A) using HepaRG (AID 2283502). The method in brief:
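HepaRG, 48 h exposure, 8-pt half-log CRC from 100 uM in 0.5% DMSO, duplicates. Readout: TaqMan qRT-PCR of HSPA1A mRNA, housekeeping-normalized (ACTB/GAPDH/POLR2A). Bidirectional fit vs 0.5% DMSO baseline.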

Read-out in assay [6]: Hypoxia-inducible factor 1-alpha (Homo sapiens) (UniProt Q16665)
The experiment in a line: LTEA_HepaRG_HIF1A: Life Technologies and Expression Analysis (LTEA) Assay for Hypoxia-inducible factor 1 (HIF1A) Trancription factor using HepaRG (AID 2283503). The procedure, abridged:
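Gain- or loss-of-signal HIF1A mRNA changes are fitted against a DMSO baseline. HepaRG cultures receive eight concentrations, highest 100 uM, for 48 h in serum-free induction medium with 0.5% DMSO.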

Read-out in assay [7]: 3-Hydroxy-3-Methylglutaryl-CoA Synthase 2 (HMGCS2), HMGCS2 (gene 3158)
The experiment in a line: LTEA_HepaRG_HMGCS2: Life Technologies and Expression Analysis (LTEA) Assay for 3-Hydroxy-3-Methylglutaryl-CoA Synthase 2 (HMGCS2) using HepaRG (AID 2283504). The procedure, abridged:
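HepaRG, plated 48 h then switched to serum-free induction media; cmpd 8-pt, max 100 uM, 1/2-log, 0.5% DMSO, n=2, 48 h. HMGCS2 mRNA by Fluidigm TaqMan qRT-PCR, ACTB/GAPDH/POLR2A norm; bidirectional fit vs DMSO.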

Read-out in the next assay: HGF (gene 3082)
In words: LTEA_HepaRG_HGF: Life Technologies and Expression Analysis (LTEA) Assay for Hepatocyte Growth Facto (HGF) using HepaRG (AID 2283505). The procedure, abridged: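 Read-out is HGF transcript level by qRT-PCR, normalized to three housekeeping genes, fitted bidirectionally against 0.5% DMSO vehicle. Human HepaRG cells received test chemicals for 48 h at up to 100 uM.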

Read-out in assay [8]: Insulin Like Growth Factor 1 (IGF1), IGF1 (gene 3479)
The experiment in a line: LTEA_HepaRG_IGF1: Life Technologies and Expression Analysis (LTEA) Assay for Insulin Like Growth Factor 1 (IGF1) using HepaRG (AID 2283506). The method in brief:
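qRT-PCR readout of IGF1 mRNA, normalized to three housekeeping genes, after 48 h chemical exposure of HepaRG cells. Concentrations: 8-point half-log series, top 100 uM, 0.5% DMSO vehicle. Gain or loss fitted against DMSO baseline.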

Read-out in assay [9]: Intercellular Adhesion Molecule 1 (ICAM1), ICAM1 (gene 3383)
The experiment in a line: LTEA_HepaRG_ICAM1: Life Technologies and Expression Analysis (LTEA) Assay for Intercellular Adhesion Molecule 1 (ICAM1) using HepaRG (AID 2283507). The procedure, abridged:
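Readout is qRT-PCR mRNA level, normalized to three housekeeping genes and fitted bidirectionally against 0.5% DMSO vehicle. Human HepaRG cultures received compound for 48 h, top concentration 100 uM with half-log dilutions.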

Read-out in assay [10]: Insulin-like growth factor-binding protein 1 (IGFBP1), IGFBP1 (gene 3484)
The experiment in a line: LTEA_HepaRG_IGFBP1: Life Technologies and Expression Analysis (LTEA) Assay for Insulin-like growth factor-binding protein 1 (IGFBP1) using HepaRG (AID 2283508). The procedure, abridged:
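Thawed HepaRG cells are plated for 48 h, switched to serum-free induction medium, then dosed in duplicate for another 48 h (100 uM top, half-log steps). Lysates in RLT go to qRT-PCR, and gain or loss of signal is fitted relative to vehicle.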

Read-out in assay [11]: Interleukin 6 (IL6), IL6 (gene 3569)
The experiment in a line: LTEA_HepaRG_IL6: Life Technologies and Expression Analysis (LTEA) Assay for Interleukin 6 (IL6) using HepaRG (AID 2283509). The procedure, abridged:
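Changes in IL6 mRNA, up or down relative to 0.5% DMSO controls, were derived from concentration-response curves in human HepaRG cells treated for 48 h at up to 100 uM, with ACTB, GAPDH and POLR2A as normalizers.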

Read-out in assay [12]: Interleukin 6 Receptor (IL6R), IL6R (gene 3570)
The experiment in a line: LTEA_HepaRG_IL6R: Life Technologies and Expression Analysis (LTEA) Assay for Interleukin 6 Receptor (IL6R) using HepaRG (AID 2283510).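 As to AC50: differentiated human HepaRG liver cells in serum-free induction medium.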 The procedure, abridged:
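HepaRG, 48 h exposure, 8-pt half-log series, top 100 uM, 0.5% DMSO vehicle, duplicates. Read-out: TaqMan qRT-PCR of IL6R transcript, housekeeping-gene normalized. Gain or loss fitted relative to DMSO baseline.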

Read-out in assay [13]: Potassium channel subfamily K member 1 (KCNK1), KCNK1 (gene 3775)
In words: LTEA_HepaRG_KCNK1: Life Technologies and Expression Analysis (LTEA) Assay for Potassium channel subfamily K member 1 (KCNK1) using HepaRG (AID 2283511). The method in brief: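 Human HepaRG cultures receive test chemicals for 48 h in 0.5% DMSO, top concentration 100 uM with half-log dilutions. Induction or suppression of KCNK1 mRNA relative to DMSO is derived by bidirectional fitting of qRT-PCR data.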

Read-out in assay [14]: Keratin 19 (KRT19), KRT19 (gene 3880)
The experiment in a line: LTEA_HepaRG_KRT19: Life Technologies and Expression Analysis (LTEA) Assay for Keratin 19 (KRT19) using HepaRG (AID 2283512). The method in brief:
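KRT19 transcript levels, measured by Fluidigm qRT-PCR against three housekeeping genes, are fitted for gain or loss of signal relative to DMSO. Human HepaRG cells receive test chemicals (top 100 uM, half-log steps, 0.5% DMSO) for 48 hours.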

Read-out in assay [15]: JUN Transcription Factor, JUN (gene 3725)
In words: LTEA_HepaRG_JUN: Life Technologies and Expression Analysis (LTEA) Assay for JUN Transcription Factor using HepaRG (AID 2283513). The method in brief:
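HepaRG, 48 h exposure, 8-pt half-log series top 100 uM, 0.5% DMSO, duplicate. JUN mRNA by qRT-PCR (Fluidigm), housekeeping-normalized (ACTB/GAPDH/POLR2A); bidirectional curve fit vs DMSO baseline.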

Read-out in assay [16]: Lipase C (LIPC), LIPC (gene 3990)
In words: LTEA_HepaRG_LIPC: Life Technologies and Expression Analysis (LTEA) Assay for Lipase C (LIPC) using HepaRG (AID 2283514). The method in brief: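 In this multiplexed gene-expression screen, human HepaRG cultures received test chemicals for 48 h across eight concentrations with 100 uM highest, in duplicate. Values reflect LIPC mRNA induction or suppression versus DMSO vehicle, from normalized qRT-PCR.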

Read-out in assay [17]: Lipoprotein lipase (LPL), LPL (gene 4023)
The experiment in a line: LTEA_HepaRG_LPL: Life Technologies and Expression Analysis (LTEA) Assay for Lipoprotein lipase (LPL) using HepaRG (AID 2283515). The procedure, abridged:
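Concentration-response testing used half-log steps from 100 uM in 0.5% DMSO on human HepaRG cells, 48 h, duplicate wells. Phenobarbital 1 mM served as induction control; LPL mRNA was normalized to ACTB, GAPDH, POLR2A.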

Read-out in assay [18]: MicroRNA 122 (MIR122), gene 406906
The experiment in a line: LTEA_HepaRG_MIR122: Life Technologies and Expression Analysis (LTEA) Assay for MicroRNA 122 (MIR122) using HepaRG (AID 2283516). Also: the transcript read is the microRNA miR-122. The method in brief: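 qRT-PCR read-out (TaqMan, Fluidigm array), normalized to three housekeeping genes; HepaRG cells dosed 48 h at 8 concentrations up to 100 uM in 0.5% DMSO, duplicate; gain or loss fitted against DMSO baseline.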

Read-out in assay [19]: matrix metalloproteinase-10 (MMP10), MMP10 (gene 4319)
The experiment in a line: LTEA_HepaRG_MMP10: Life Technologies and Expression Analysis (LTEA) Assay for matrix metalloproteinase-10 (MMP10) using HepaRG (AID 2283517). The procedure, abridged: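 In differentiated HepaRG cultures kept in 0.5% DMSO, test chemicals act for 48 h over an eight-point range with a top dose of 100 uM. Expression is then quantified by TaqMan RT-PCR against ACTB, GAPDH and POLR2A.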

Sequence of Hypoxia-inducible factor 1-alpha (Homo sapiens) (Q16665 whole entry, looked up): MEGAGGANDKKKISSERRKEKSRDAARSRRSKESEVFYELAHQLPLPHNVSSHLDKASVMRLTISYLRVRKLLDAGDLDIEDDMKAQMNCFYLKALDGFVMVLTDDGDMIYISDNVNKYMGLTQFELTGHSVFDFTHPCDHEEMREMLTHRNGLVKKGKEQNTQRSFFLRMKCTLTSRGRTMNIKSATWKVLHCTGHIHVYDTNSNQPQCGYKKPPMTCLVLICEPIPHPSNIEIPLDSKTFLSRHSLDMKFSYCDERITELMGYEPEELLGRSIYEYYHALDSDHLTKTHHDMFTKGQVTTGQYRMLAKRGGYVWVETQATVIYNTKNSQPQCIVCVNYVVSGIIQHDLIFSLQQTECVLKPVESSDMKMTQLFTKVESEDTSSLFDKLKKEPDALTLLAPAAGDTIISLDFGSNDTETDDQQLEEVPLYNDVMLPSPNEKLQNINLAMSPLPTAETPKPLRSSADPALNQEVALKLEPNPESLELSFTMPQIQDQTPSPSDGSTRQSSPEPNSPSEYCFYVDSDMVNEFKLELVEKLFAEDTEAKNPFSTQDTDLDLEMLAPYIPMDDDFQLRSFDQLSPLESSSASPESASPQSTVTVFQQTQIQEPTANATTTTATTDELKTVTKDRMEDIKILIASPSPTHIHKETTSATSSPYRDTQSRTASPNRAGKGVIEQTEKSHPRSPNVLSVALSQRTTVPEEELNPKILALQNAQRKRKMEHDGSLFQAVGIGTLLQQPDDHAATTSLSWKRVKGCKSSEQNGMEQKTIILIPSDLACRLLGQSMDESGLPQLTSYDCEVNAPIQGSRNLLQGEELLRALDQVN

For the compound `O=C(O)c1nc(Cl)ccc1Cl`, the compound was classed as inactive in [1], in assay [2], in [3], in assay [4], in assay [5] and in assay [6]. In addition, the result (in assay [7]; with HGF (gene 3082); in [8]; in assay [9]; in assay [10]; in [11]) was inactive. In addition, the outcome in assay [12], in [13], in assay [14], in assay [15], in assay [16] and in assay [17] was inactive. Also, the compound was called inactive in assay [18] and in assay [19].
The term AC50 denotes the concentration at which the activity in the assay is half-maximal. Regarding `CC(C)(C)c1ccc(CSc2cnn(C(C)(C)C)c(=O)c2Cl)cc1`, the compound was classed as inactive (in assay [1]; in [4]; in assay [5]; in [6]; with HGF (gene 3082); in assay [12]). For the same compound, the compound was classed as inactive in [13] and in assay [15]. For the same compound, the AC50 in [2] was 2.07 µM (active); in assay [3], 4.86 µM (active); in [7] it was 2.38 µM (active); in assay [8], 1.88 µM (active); in assay [9], 2.69 µM (active); in assay [11], 2.84 µM (active). Besides, the AC50 in [14] was 1.58 µM (active); in assay [16], 2.82 µM (active); in assay [17] it was 2.25 µM (active); in assay [18], 22.8 µM (active); in assay [19], 18.1 µM (active).
For the compound `C#CCOS(=O)OC1CCCCC1Oc1ccc(C(C)(C)C)cc1` (centres undefined), the concentration at half-maximal activity (AC50) was 28.2 µM (active) in [1]; 12.7 µM (active) in assay [2]; 9.92 µM (active) in [3]; 29.7 µM (active) in [4]; 27.2 µM (active) in assay [5]; 26.4 µM (active) in [6]. Besides, the AC50 in assay [7] was 25.6 µM (active); with HGF (gene 3082), 20.1 µM (active); in assay [8], 19.5 µM (active); in assay [10], 14.6 µM (active); in [11], 23.1 µM (active); in assay [12], 14.5 µM (active). Further, the AC50 in assay [13] is 21.5 µM (active); in [14], 12.8 µM (active); in assay [17], 28.7 µM (active); in [19], 22.5 µM (active). The outcome in assay [9], in assay [15] and in assay [16] was inactive.
`CCON=C(CC)C1=C(O)CC(c2c(C)cc(C)cc2C)CC1=O` (centres undefined): the compound was called inactive in assay [1], in assay [2], in assay [3], in [4], in assay [5] and in assay [6]. Moreover, the compound was classed as inactive (in assay [7]; with HGF (gene 3082); in assay [8]; in assay [9]; in assay [11]; in [12]). Moreover, the result in assay [13], in assay [14], in [15], in assay [16], in assay [17] and in assay [19] was inactive.
Consider `COc1cnc(OC)n2nc(NS(=O)(=O)c3c(OCC(F)F)cccc3C(F)(F)F)nc12`, for which the compound was classed as inactive (in assay [1]; in assay [2]; in [3]; in assay [4]; in assay [6]; with HGF (gene 3082)). In addition, the compound was called inactive in assay [9], in [11], in assay [12], in assay [13], in assay [14] and in [15]. In addition, the compound was classed as inactive in [16], in assay [17] and in assay [19]. Besides, the AC50 in assay [5] is 50 µM (active); in [7], 31.8 µM (active); in assay [8] it was 10.3 µM (active).
